From PMC5540273 (PLoS ONE, 2017)

system: T1, YANK3; conditions: concentration: 1 μM, replicates: in singlicate; n = 1
T1 construct: gene STK32C
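Further: KINOMEscan kinase panel screen.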

| Structure (SMILES) | %Inh [%] |
| --- | --- |
| Cc1ccc(-c2nc(Nc3ccncc3)c3ccccc3n2)s1 [GSK189015] | 28 |
| CNc1nc(-c2ccc3c(N)n[nH]c3c2)cc(N2C[C@@H](C(=O)NC3CCCCC3)OC[C@H]2C)n1 [GSK2375584] | 22 |
| Cn1cnc2c(N)ncnc21 [SKF-97623] | 0 |
| Fc1ccc(-c2nc[nH]c2-c2ccncc2)cc1 [SB-217360] | 0 |
| COc1cccc(NC(=O)Nc2ccc(C)c(-c3ccc(C(=O)Nc4ccncc4)cc3)c2)c1 [GSK1398474] | 10 |
| Nc1ncnc2occ(-c3ccc4c(c3)CCN4C(=O)Cc3cc(F)ccc3F)c12 [GSK2645446] | 0 |
| COc1ccc(CSc2nnc(-c3ccc4nccn4c3)o2)cc1C(F)(F)F | 0 |
| Cc1cccc2c(-c3ccncn3)c(-c3ccc(F)cc3)nn12 [GW515532] | 18 |
| Cc1ccccc1-c1cc(-c2c[nH]nc2-c2ccccn2)ccn1 [GW680061] | 13 |
| CCCCc1nn2ncccc2c1-c1ccnc(NC2CC2)n1 [GW684374] | 0 |
| CCn1c(-c2ccccc2)nc2cnccc21 [SB-733416] | 32 |
| Cn1cncc1-c1cc2c(Nc3ccc(OCc4ccccc4)cc3)ncnc2cn1 [GW281179] | 15 |
| Cc1c(Cn2c3ccccc3n3c(=O)cc(N4CCOCC4)nc23)cccc1C(F)(F)F [GSK2306394] | 13 |
| CS(=O)(=O)CCNCc1nc(-c2ccc3ncnc(Nc4ccc(OCc5ccccc5)c(Cl)c4)c3c2)cs1.Cl [GW582764] | 40 |
| COC(=O)C(NC(=O)NC1CCN(c2ccnc(Nc3ccc(F)cc3)n2)C1)c1ccccc1 (centres unmarked) [GSK1379712] | 0 |
| Cc1ccc(NC(=O)Nc2ccc(Cl)c(C(F)(F)F)c2)cc1-c1ccc(C(=O)Nc2ccncc2)cc1 [GSK1398470] | 10 |
| COc1ccc(-c2coc3ccc(-c4nnc(C)o4)cc23)cc1 | 9 |
| COC(=O)c1cccc(NC(=O)NC2CCN(c3ccnc(Nc4ccc(OC)cc4)n3)C2)c1 (centres unmarked) [GSK1379746] | 8 |
| CC(=O)c1c(C)c2cnc(Nc3ccn(C)n3)nc2n(C2CCCC2)c1=O | 2 |

| Structure (SMILES) | %Inh [%] |
| --- | --- |
| CC(=O)c1c(C)c2cnc(Nc3ccc(N4CCNCC4)cn3)nc2n(C2CCCC2)c1=O | 0 |
| CNC(=O)c1ccc(C)c(-n2c(C)cc(OCc3ccc(F)cc3F)c(Br)c2=O)c1 | 0 |
| FC(F)(F)c1ccccc1-c1cc(-c2c[nH]nc2-c2ccccn2)ccn1 [GW679396] | 13 |
| CCn1c(-c2c(N)noc2C)nc2cnccc21 [SB-737856] | 17 |
| Fc1ccc(-c2nn3cccc(F)c3c2-c2ccncc2)cc1 [GW475620] | 12 |
| CS(=O)(=O)Cc1ccc(Nc2nccc(-c3c(-c4cccc(NC(=O)C5CCCCC5)c4)nn4ncccc34)n2)cc1 [GSK350559] | 3 |
| CC(C)c1cc(-c2ccc3c(N)n[nH]c3c2)nc(N)n1 [GSK2250882] | 19 |
| Nc1cccc(-c2ccc3c(N)n[nH]c3c2)n1 [GSK2192730] | 0 |
| COc1nccc(-c2c(-c3ccc(F)cc3)ncn2CCCN2CCOCC2)n1 [SB-282852] | 0 |
| Cc1ccc(NC(=O)Nc2ccccc2)cc1-c1ccc(C(=O)Nc2ccncc2)cc1 [GSK1398471] | 0 |
| O=C(Nc1n[nH]c2nc(-c3cccs3)c(Br)cc12)C1CC1 [SB-735297] | 0 |
| O=C(Nc1n[nH]c2nc(-c3cccs3)c(Br)cc12)C1CCCC1 [SB-743341] | 65 |
| O=c1cc(N2CCOCC2)nc2n(Cc3ccccc3F)ccn12 [GSK2297428] | 0 |
| Cl.Cl.Cl.N#Cc1ccc(CCNc2nccc(-c3cccc(CN4CCNCC4)c3)n2)cc1 [GSK2137462] | 3 |
| CSc1ccc(-c2nc3n(c2-c2ccncc2)CCC3)cc1 [SKF-105561] | 0 |
| Cc1ccc(NC(=O)Nc2ccccc2F)cc1-c1ccc(C(=O)Nc2ccncc2)cc1 [GSK1398477] | 16 |
| CCc1ccc(-c2ccc3c(c2)-c2n[nH]cc2S(=O)(=O)N3C)cc1 | 0 |
| COc1ccc(Nc2nccc(N3CCC(NC(=O)c4cc5ccccc5s4)C3)n2)cc1 (centres unmarked) [GSK1379738] | 0 |

system: T2, YES; conditions: concentration: 1 μM, replicates: in singlicate; n = 1
T2 construct: gene YES1

| Structure (SMILES) | %Inh [%] |
| --- | --- |
| Cc1ccc(-c2nc(Nc3ccncc3)c3ccccc3n2)s1 [GSK189015] | 5 |
| CNc1nc(-c2ccc3c(N)n[nH]c3c2)cc(N2C[C@@H](C(=O)NC3CCCCC3)OC[C@H]2C)n1 [GSK2375584] | 14 |
| Cn1cnc2c(N)ncnc21 [SKF-97623] | 0 |
| Fc1ccc(-c2nc[nH]c2-c2ccncc2)cc1 [SB-217360] | 0 |
| COc1cccc(NC(=O)Nc2ccc(C)c(-c3ccc(C(=O)Nc4ccncc4)cc3)c2)c1 [GSK1398474] | 12 |
| Nc1ncnc2occ(-c3ccc4c(c3)CCN4C(=O)Cc3cc(F)ccc3F)c12 [GSK2645446] | 0 |
| COc1ccc(CSc2nnc(-c3ccc4nccn4c3)o2)cc1C(F)(F)F | 0 |
| Cc1cccc2c(-c3ccncn3)c(-c3ccc(F)cc3)nn12 [GW515532] | 0 |
| Cc1ccccc1-c1cc(-c2c[nH]nc2-c2ccccn2)ccn1 [GW680061] | 15 |
| CCCCc1nn2ncccc2c1-c1ccnc(NC2CC2)n1 [GW684374] | 0 |
| CCn1c(-c2ccccc2)nc2cnccc21 [SB-733416] | 4 |
| Cn1cncc1-c1cc2c(Nc3ccc(OCc4ccccc4)cc3)ncnc2cn1 [GW281179] | 19 |
| Cc1c(Cn2c3ccccc3n3c(=O)cc(N4CCOCC4)nc23)cccc1C(F)(F)F [GSK2306394] | 6 |
| CS(=O)(=O)CCNCc1nc(-c2ccc3ncnc(Nc4ccc(OCc5ccccc5)c(Cl)c4)c3c2)cs1.Cl [GW582764] | 7 |
| COC(=O)C(NC(=O)NC1CCN(c2ccnc(Nc3ccc(F)cc3)n2)C1)c1ccccc1 (centres unmarked) [GSK1379712] | 0 |
| Cc1ccc(NC(=O)Nc2ccc(Cl)c(C(F)(F)F)c2)cc1-c1ccc(C(=O)Nc2ccncc2)cc1 [GSK1398470] | 7 |
| COc1ccc(-c2coc3ccc(-c4nnc(C)o4)cc23)cc1 | 0 |
| COC(=O)c1cccc(NC(=O)NC2CCN(c3ccnc(Nc4ccc(OC)cc4)n3)C2)c1 (centres unmarked) [GSK1379746] | 13 |
| CC(=O)c1c(C)c2cnc(Nc3ccn(C)n3)nc2n(C2CCCC2)c1=O | 1 |

| Structure (SMILES) | %Inh [%] |
| --- | --- |
| CC(=O)c1c(C)c2cnc(Nc3ccc(N4CCNCC4)cn3)nc2n(C2CCCC2)c1=O | 6 |
| CNC(=O)c1ccc(C)c(-n2c(C)cc(OCc3ccc(F)cc3F)c(Br)c2=O)c1 | 0 |
| FC(F)(F)c1ccccc1-c1cc(-c2c[nH]nc2-c2ccccn2)ccn1 [GW679396] | 0 |
| CCn1c(-c2c(N)noc2C)nc2cnccc21 [SB-737856] | 19 |
| Fc1ccc(-c2nn3cccc(F)c3c2-c2ccncc2)cc1 [GW475620] | 5 |
| CS(=O)(=O)Cc1ccc(Nc2nccc(-c3c(-c4cccc(NC(=O)C5CCCCC5)c4)nn4ncccc34)n2)cc1 [GSK350559] | 36 |
| CC(C)c1cc(-c2ccc3c(N)n[nH]c3c2)nc(N)n1 [GSK2250882] | 16 |
| Nc1cccc(-c2ccc3c(N)n[nH]c3c2)n1 [GSK2192730] | 0 |
| COc1nccc(-c2c(-c3ccc(F)cc3)ncn2CCCN2CCOCC2)n1 [SB-282852] | 0 |
| Cc1ccc(NC(=O)Nc2ccccc2)cc1-c1ccc(C(=O)Nc2ccncc2)cc1 [GSK1398471] | 12 |
| O=C(Nc1n[nH]c2nc(-c3cccs3)c(Br)cc12)C1CC1 [SB-735297] | 8 |
| O=C(Nc1n[nH]c2nc(-c3cccs3)c(Br)cc12)C1CCCC1 [SB-743341] | 0 |
| O=c1cc(N2CCOCC2)nc2n(Cc3ccccc3F)ccn12 [GSK2297428] | 0 |
| Cl.Cl.Cl.N#Cc1ccc(CCNc2nccc(-c3cccc(CN4CCNCC4)c3)n2)cc1 [GSK2137462] | 6 |
| CSc1ccc(-c2nc3n(c2-c2ccncc2)CCC3)cc1 [SKF-105561] | 7 |
| Cc1ccc(NC(=O)Nc2ccccc2F)cc1-c1ccc(C(=O)Nc2ccncc2)cc1 [GSK1398477] | 26 |
| CCc1ccc(-c2ccc3c(c2)-c2n[nH]cc2S(=O)(=O)N3C)cc1 | 0 |
| COc1ccc(Nc2nccc(N3CCC(NC(=O)c4cc5ccccc5s4)C3)n2)cc1 (centres unmarked) [GSK1379738] | 17 |
